Measurements as given in PubChem BioAssay (NCI).
Values joined by “and” are separate entries in the source; they are usually repeats but may differ in a detail not shown here. Equal entries are not always repeated. Compounds without any hit were thinned out: in the full panel of roughly 83,000, 20% have a hit.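 Activity criterion: percent growth below 10, measured after cells in 96-well plates were exposed to a single compound concentration for 48 hours.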 Active and inactive are the calls of the source.

Key:
Assay in all cases: NCI-60 one-dose screen, 48 h (100 = growth as untreated, 0 = no growth, -100 = all killed)
Details in all cases: 10 µM unless noted
[1] = tested on: DU-145 prostate
[2] = tested on: K-562 leukemia
[3] = tested on: MALME-3M melanoma
[4] = tested on: MDA-MB-231 breast
[5] = tested on: RXF 393 renal
[6] = tested on: SF-268 CNS
[7] = tested on: SF-295 CNS
[8] = tested on: SF-539 CNS
[9] = tested on: UACC-257 melanoma
[10] = tested on: M14 melanoma

Structure (SMILES)	growth [1]	growth [2]	growth [3]	growth [4]	growth [5]	growth [6]	growth [7]	growth [8]	growth [9]	growth [10]
O=[N+]([O-])c1ccc(Oc2ccccc2)cc1	117% (inactive) and 127% (inactive)	118% (inactive) and 123% (inactive)	106% (inactive) and 124% (inactive)	109% (inactive) and 136% (inactive)	117% (inactive) and 118% (inactive)	106% (inactive) and 99.4% (inactive)	95.4% (inactive) and 121% (inactive)	104% (inactive) and 98.1% (inactive)	108% (inactive) and 91.7% (inactive)	98.6% (inactive) and 108% (inactive)
CCN(CC)C(=S)SSC(=S)N(CC)CC	83.4% (inactive) and 109% (inactive)	54.6% (inactive) and 80.5% (inactive)	61.2% (inactive) and 113% (inactive)	81.6% (inactive) and 102% (inactive)	105% (inactive) and 131% (inactive)	88.1% (inactive) and 95.7% (inactive)	78.5% (inactive) and 103% (inactive)	91.5% (inactive) and 92.8% (inactive)	69.7% (inactive) and 69.5% (inactive)	66.8% (inactive) and 92.4% (inactive)
CC(C)C(=O)Nc1ccc([N+](=O)[O-])c(C(F)(F)F)c1	74% (inactive) and 113% (inactive)	57.1% (inactive) and 62.1% (inactive)	83.3% (inactive) and 88% (inactive)	84.7% (inactive) and 102% (inactive)	104% (inactive)	88.6% (inactive) and 102% (inactive)	76.7% (inactive) and 92% (inactive)	96.9% (inactive) and 92.7% (inactive)	108% (inactive) and 112% (inactive)	98.9% (inactive) and 92.9% (inactive)
CC1(c2ccc3ccccc3c2)CCC(=O)O1 (stereo not given)	107% (inactive)	86.7% (inactive)	96.8% (inactive)	111% (inactive)	104% (inactive)	99.7% (inactive)	107% (inactive)	95.7% (inactive)	96.5% (inactive)	117% (inactive)
O=C(/C=C\c1ccnc2ccccc12)c1ccc([N+](=O)[O-])cc1	101% (inactive) and 96% (inactive)	55.1% (inactive) and 8.08% (active)	101% (inactive) and 85.5% (inactive)	84.1% (inactive) and 93.2% (inactive)	107% (inactive) and 75.7% (inactive)	105% (inactive) and 91.6% (inactive)	82.6% (inactive)	85.2% (inactive)	90% (inactive) and 65.8% (inactive)	90.7% (inactive) and 79.5% (inactive)
O=S1(=O)CC(Br)C(Br)C1 (stereo not given)	72.3% (inactive) and 129% (inactive)	47% (inactive) and 69.7% (inactive)	19.9% (inactive) and 53.1% (inactive)	88% (inactive) and 103% (inactive)	40.1% (inactive) and 67.5% (inactive)	109% (inactive) and 129% (inactive)	111% (inactive) and 99.8% (inactive)	97.6% (inactive) and 99.1% (inactive)	71.5% (inactive) and 64.7% (inactive)	73.2% (inactive) and 87.5% (inactive)
COc1cc(-c2nccc3cc4c(cc23)OCO4)cc(OC)c1OC	51.9% (inactive) and 30.2% (inactive)	13.4% (inactive) and 21% (inactive)	62.2% (inactive) and 44.7% (inactive)	40.3% (inactive) and 48.9% (inactive)	6.69% (active) and 22.1% (inactive)	43.8% (inactive) and 40.6% (inactive)	19.2% (inactive) and 15.7% (inactive)	19.9% (inactive) and 18.8% (inactive)	52.8% (inactive) and 39.3% (inactive)	14% (inactive) and 23.1% (inactive)
CCN(CC)CCOc1ccc2c(c1)C(=O)c1cc(OCCN(CC)CC)ccc1-2	74.6% (inactive) and 64.7% (inactive)	41.7% (inactive) and -9.47% (active)	98.2% (inactive) and 80.2% (inactive)	65.5% (inactive) and 78.5% (inactive)	71.4% (inactive)	75.1% (inactive) and 54.8% (inactive)	82.6% (inactive) and 71.5% (inactive)	50% (inactive) and 38.4% (inactive)	89.9% (inactive) and 88.6% (inactive)	91.7% (inactive) and 83.4% (inactive)
CCOc1ccc2cc(-c3nn(CC4CCN(C)CC4)c4ncnc(N)c34)ccc2c1	102% (inactive) and 69.9% (inactive)	87.5% (inactive) and 2.73% (active)	69.7% (inactive) and -46.1% (active)	85% (inactive) and 11.1% (inactive)	46.8% (inactive) and -5.36% (active)	90% (inactive) and 48.6% (inactive)	96.9% (inactive) and 50.4% (inactive)	84.4% (inactive) and 16.7% (inactive)	-67.9% (active)	98.4% (inactive) and -77.3% (active)
COc1ccc(NC(=S)Nc2ccccn2)cc1	93% (inactive)	87.1% (inactive)	80.6% (inactive)	99% (inactive)	121% (inactive)	90.7% (inactive)	94.6% (inactive)	109% (inactive)	104% (inactive)	106% (inactive)
OCCN1CCN(CCO)CC1	117% (inactive) and 111% (inactive) and 123% (inactive)	96.3% (inactive) and 100% (inactive) and 104% (inactive)	105% (inactive) and 97.4% (inactive) and 107% (inactive)	106% (inactive) and 107% (inactive) and 114% (inactive)	114% (inactive) and 95.6% (inactive) and 120% (inactive)	107% (inactive) and 101% (inactive) and 105% (inactive)	94.9% (inactive) and 82.6% (inactive) and 110% (inactive)	105% (inactive) and 91.1% (inactive) and 106% (inactive)	117% (inactive)	102% (inactive) and 91.1% (inactive) and 103% (inactive)
Cc1ccc(S(=O)(=O)Nc2nc3ccccc3nc2Nc2ccc3nsnc3c2)cc1	71.2% (inactive) and 62.5% (inactive)	32.8% (inactive) and 35.3% (inactive)	33.3% (inactive) and 9.84% (active)	73.7% (inactive) and 68.8% (inactive)	80.3% (inactive) and 87.8% (inactive)	52.2% (inactive) and 54.5% (inactive)	25.2% (inactive) and 26.7% (inactive)	63.9% (inactive) and 60.8% (inactive)	27% (inactive) and 54.4% (inactive)	48% (inactive) and 49.6% (inactive)
CCOc1ccc(Nc2c3ccccc3nc3ccccc23)cc1	104% (inactive) and 23.1% (inactive) and 35.2% (inactive)	81.3% (inactive) and 6.44% (active) and 3.81% (active)	99% (inactive) and 5.36% (active) and 13.2% (inactive)	94.2% (inactive) and 45.9% (inactive) and 48.4% (inactive)	83.7% (inactive) and -4.09% (active) and 10% (active)	108% (inactive) and 34.7% (inactive) and 45.7% (inactive)	65.7% (inactive) and 28.8% (inactive) and 17.1% (inactive)	94.5% (inactive) and 17.9% (inactive) and 11% (inactive)	96% (inactive) and 24.7% (inactive) and 44.7% (inactive)	95% (inactive) and 19.4% (inactive) and 40.4% (inactive)
COc1ccc(/C(C#N)=C/c2ccccn2)cc1	107% (inactive) and 120% (inactive)	101% (inactive) and 85.6% (inactive)	129% (inactive) and 134% (inactive)	107% (inactive) and 127% (inactive)	99% (inactive) and 96.4% (inactive)	99.1% (inactive) and 122% (inactive)	102% (inactive) and 134% (inactive)	108% (inactive) and 106% (inactive)	110% (inactive) and 112% (inactive)	109% (inactive) and 111% (inactive)
